# AHR act = activates the human aryl hydrocarbon receptor; activation, % at 5 µM; AHR-responsive luciferase reporter cells, luminescence; 320,000 compounds, 2.5% hits; P35869; in the data active means activation above about 47%;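 further: 0% = vehicle wells and 100% = reference agonist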
# NTR1 agonist = activates human neurotensin receptor 1; P30989; NTR1-U2OS beta-arrestin-GFP spot imaging, agonist mode; activation, % at 20 µM; 330,000 compounds, 0.17% hits;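 active means activation at or above 40% of the spot to cytoplasm intensity ratio, with at least 20 cells analyzed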;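 further: 0% = DMSO without peptide and 100% = 100 nM NTR1 peptide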
# Target sequence (P30989 whole entry, looked up): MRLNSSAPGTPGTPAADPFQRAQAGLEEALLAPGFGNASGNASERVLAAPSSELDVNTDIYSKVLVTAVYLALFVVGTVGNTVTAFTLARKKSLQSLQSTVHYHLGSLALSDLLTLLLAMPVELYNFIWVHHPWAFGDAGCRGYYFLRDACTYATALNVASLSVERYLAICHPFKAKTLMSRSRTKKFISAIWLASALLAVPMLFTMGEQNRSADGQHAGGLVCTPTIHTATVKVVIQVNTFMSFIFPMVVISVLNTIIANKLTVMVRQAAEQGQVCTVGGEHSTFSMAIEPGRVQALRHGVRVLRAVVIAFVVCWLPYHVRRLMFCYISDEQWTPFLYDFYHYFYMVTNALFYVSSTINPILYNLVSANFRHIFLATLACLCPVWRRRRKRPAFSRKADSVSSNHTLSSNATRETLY
# H9c2 protect = modulators protecting cardiomyocytes from myocardial damage; H9c2 cardiomyocytes, H2O2 injury protection, ATPLite, 2 h; protection from H2O2 cell death, % at 20 µM; 360,000 compounds, 0.63% hits; AID 588492;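 active means compounds giving at least 50% protection of heart cells from peroxide-induced death in the single-dose screen, raw or plate-pattern-corrected value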;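 further: 0% = DMSO wells with peroxide and 100% = DMSO wells without peroxide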
# AI-2 QS modul = modulators of Vibrio harveyi AI-2 quorum sensing system | activity change, % at 7.5 µM | 300,000 compounds, 0.4% hits | Vibrio harveyi JMH597 AI-2 luminescence/OD600 ratio, 9 h; stronger effect = lower value; strain lacks LuxN and CqsS sensors; 0 = neutral-control median; in the data active means activity change below about -75%, passing the limit was not always enough;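 further: luminescence divided by OD600 gain over 9 h not by final OD600 alone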
# SUMO Mot1 rescue = inhibitors of SUMOylation pathway: yeast Mot1-301 growth rescue | growth rescue, % at 18.8 µM | S. cerevisiae Mot1-301 growth rescue, ATP luminescence, 38.5C; percent above DMSO median, 100 means doubled | 320,000 compounds, 1% hits;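 active means every valid replicate shows activation above 250% relative to neutral control wells; inactive means the rest, any valid replicate at or below 250%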;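 further: OY570 slx delta 5 strain wells were the positive control but not used for scaling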
# GRIN3A LBD mod = modulators (binders) of human NR3A ligand-binding domain; NR3A LBD differential scanning fluorimetry, Tm shift; 0% = protein alone, 100% = glycine-bound protein; Tm shift relative to glycine control, % at 25 µM; 340,000 compounds, 2.5% hits;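 active means melting temperature shift of at least 10% of the positive control shift, at one fixed dose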
# * = called active by the depositor; / = no result shown. A selection: hits, their analogues and other compounds. The true share with any hit is near 6.2%.
SMILES,AHR act,NTR1 agonist,H9c2 protect,AI-2 QS modul,SUMO Mot1 rescue,GRIN3A LBD mod
CCc1ccc2c(Cl)c(C(=O)N/N=C/c3c[nH]c4ccccc34)sc2c1,4,31,-1,39,46,24*
Nc1ccccc1-c1nc2ccccc2[nH]c1=O,/,-1,-10,-6,-17,-2
C=CCC(C(=O)Oc1c(C(C)(C)C)cc(C)cc1C(C)(C)C)c1ccccc1 (centres undefined),-1,1,-4,/,-9,-3
CCOC(=O)N(C)c1c(CC)nc2c(OCc3ccccc3)cccn12,/,/,3,/,/,/
CCC1(c2ccc(F)cc2)NC(=O)N(CC(=O)NCc2ccc(F)cc2)C1=O (centres undefined),3,1,4,-39,66,-1
Cc1ccc(/C=N\NC(=O)c2cc(OCC(F)(F)F)ccc2OCC(F)(F)F)cc1,12,8,-20,27,522,14*
O=C(Nc1ccccc1F)c1ccc2ncsc2c1,0,-1,-3,7,-17,3
CC1(C(=O)NCc2cccnc2)CCN1C(=O)Cc1cccs1 (centres undefined),/,/,7,/,/,/
CC1=NN(c2ccc(C(=O)O)cc2)C(=O)/C1=C\c1ccc(OC(=O)c2cccs2)cc1,7,0,-5,24,-13,14*
CCOc1ncccc1C(=O)Nc1nc(C(C)(C)C)cs1,59*,5,2,18,10,-2
COc1ccccc1NC(=O)COc1ccc(/C=N/NC(=O)c2cccnc2)cc1,19,5,51*,14,-16,-9
CCc1ccc(NS(=O)(=O)c2ccc3[nH]cc(C(=O)N4CCc5ccccc54)c(=O)c3c2)cc1,24,13,-10,-9,-9,12*
CCc1nc2c(OCCOc3ccc(F)cc3)cccn2c1N(C=O)Cc1ccccc1,/,/,-1,/,/,/
CC(C)C(=O)Nc1cc2c3c(c1)CCN3C(=O)CC2,6,-1,-3,12,17,2
Cc1nnc(SCC(=O)Nc2cc(-c3cc(C)c(C)cc3C)nn2-c2ccccc2)s1,104*,4,4,14,-8,-3
CCn1c(O)c(N=NC(=S)NCC2CCCO2)c2ccccc21 (centres undefined),20,5,3,25,179,-1
COc1ccc(C(=O)/C=C/Nc2cc(C)on2)c(OC)c1,3,0,0,16,-2,31*
CSc1ncccc1C(=O)NC1CCN(Cc2ccccc2)CC1,-1,-1,0,9,0,2
O=C(Nc1ncc2c(n1)-c1ccccc1CC2)c1ccccc1,20,1,-2,2,15,0
Cc1ccc(/C=N\NC(=O)c2cncc(Br)c2)o1,64*,0,17,9,-10,0
COc1ccc(C2=NOC(C(=O)N3CCCCCC3)C2)cc1OC (centres undefined),-1,2,5,13,-5,-1
Cn1cnc2nc[nH]c2c1=O,/,/,-2,/,/,1
COc1ccc(C(=O)NNC(=S)NC(=O)c2cc(-c3ccccc3)nc3ccccc23)cc1,4,2,18,24,-15,14*
O=C(COC(=O)C1CC1)NCc1ccccc1,/,-1,0,/,/,2
CCOc1ccc(Nc2nc3cc(S(=O)(=O)CC)ccc3o2)cc1,64*,4,-4,-3,137,-18
SMILES,AHR act,NTR1 agonist,H9c2 protect,AI-2 QS modul,SUMO Mot1 rescue,GRIN3A LBD mod
Cc1ccc(NC(=O)c2cc([N+](=O)[O-])ccc2N2CCCC2)cc1,30,1,8,33,76,-1
c1coc(CNc2nc3ccccc3s2)c1,21,-2,-9,23,-28,1
CCOc1ccc(NC(=O)CCc2nnc3ccc(N4CCC5(CC4)OCCO5)nn23)cc1,1,-1,-1,24,-6,-1
O=C(/C=C/Nc1ccc(Br)cn1)c1cccc(OC(F)F)c1,2,0,-9,/,22,14*
Cc1cccc(OCc2nnc(SCC(=O)N(C)C3CCCCC3)o2)c1,/,1,-9,/,/,-1
Fc1ccc(Nc2ncnc3sc4c(c23)CCC4)cc1F,49*,6,8,57,-31,-5
O=C(Nc1cccc(Cl)c1)c1ccc(NC2=NC3CS(=O)(=O)CC3S2)cc1 (centres undefined),3,1,2,0,-12,-3
Cc1ccc(-c2[nH]c3cc(C(N)=O)ccc3c(=O)c2O)cc1,66*,-3,63*,9,3,0
CC(=O)Nc1cccc(-c2csc(Nc3ccc(Cl)cn3)n2)c1,11,38,-10,25,15,14*
Cc1ccc(-c2cc(C(F)F)n3ncc(C(=O)N4CCCc5ccccc54)c3n2)cc1,2,5,-10,-4,383*,1
Cc1cc(C)nc(SCC(=O)N/N=C/c2cc(C)n(-c3ccccc3C)c2C)n1,11,0,-10,3,22,11*
Cn1cc(Br)c(C(=O)NNC(=O)c2ccc(Br)cc2)n1,7,/,-2,/,-16,-2
COc1cc([C@H]2OC[C@H]3[C@@H]2CO[C@@H]3c2ccc(O[C@H]3O[C@H](CO)[C@@H](O)[C@H](O)[C@H]3O)c(OC)c2)ccc1O[C@@H]1O[C@H](CO)[C@@H](O)[C@H](O)[C@H]1O,-3,1,-2,/,67,16*
O=C(NC1CC1)c1c[nH]c2ccc(S(=O)(=O)Nc3cccc(C(F)(F)F)c3)cc2c1=O,2,2,-9,37,-11,11*
CCOc1ccc(OCCC(=O)Nc2ccc(N3CCOCC3)cc2N2CCOCC2)cc1,/,/,2,/,/,/
CCCOc1ccc(C(=O)Nc2cccnc2)cc1,7,0,-5,15,9,2
COc1ccc(C2CC(=O)Oc3c(C(C)C)ccc(C)c32)cc1 (centres undefined),/,9,-13,/,/,13*
COc1ccc(O)c(-c2cc(C(F)(F)C(F)F)nc(-c3ccccc3)n2)c1,1,3,-7,4,/,-4
Cc1onc(-c2c(Cl)cccc2Cl)c1C(=O)NNc1ccccc1,0,0,7,13,318*,1
O=C(O)c1cccc(N2C(=O)/C(=C/c3ccc(SCc4ccc(Cl)cc4)o3)SC2=S)c1,/,/,8,/,/,15*

# Screening data: PubChem BioAssay, several laboratories
